Most compounds without a hit are left out; they make up all but 4.8% or so of the library.
hgDAF12 agonist: agonists of H. glycines DAF-12 nuclear receptor; activation, % at 6.8 µM; AID 687014; 1.8% of 370,000 active; HEK293 GAL4-hgDAF12 UAS-luciferase reporter, agonist luminescence; normalized to butyrate control;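 active = activation above a cutoff set at the mean of all screened compounds plus 3 SD, cut at about 10% in these data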;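 also: 0% = DMSO wells and 100% = sodium butyrate wells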
DAX1 inh-1: inhibitors of DAX1 repression of SF-1 activated StAR promoter | HEK293T StAR-luciferase reporter, SF-1/DAX-1 repression relief | inhibition, % at 6.8 µM | 1.1% of 370,000 active | AID 652010;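 active = inhibition above the mean over all tested compounds plus 3 SD, cut at about 3.6% in these data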;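 also: 0% = DAX-1 cells with DMSO and 100% = cells lacking DAX-1 with DMSO; higher inhibition means more luminescence from relief of DAX-1 repression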
DAX1 inh-2: NR0B1 (DAX1) inhibition | HEK293 Gal4-DAX1 luciferase reporter, luminescence | inhibition, % at 6.75 µM | 0.99% of 340,000 active | AID 504766;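 active = inhibition above the mean over all tested compounds plus 3 SD, cut at about 4.2% in these data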;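 also: 0% = DAX1-transfected cells with DMSO and 100% = empty-vector control cells with DMSO; inhibition shows as a rise in luminescence from relieved DAX1 repression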
NR1D1 modulator: Rev-erb alpha (human) modulation; Rev-erbα–FITC-DNA binding, fluorescence polarization, 90 min; activity, % at 10 µM; 0.79% of 370,000 active;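 active = activity above about 14%, limit read from the data; passing the limit was not always enough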;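 also: 0% = DMSO wells with 35 nM protein and 100% = DMSO wells with 750 nM protein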
Target sequence (P20393 whole entry, looked up): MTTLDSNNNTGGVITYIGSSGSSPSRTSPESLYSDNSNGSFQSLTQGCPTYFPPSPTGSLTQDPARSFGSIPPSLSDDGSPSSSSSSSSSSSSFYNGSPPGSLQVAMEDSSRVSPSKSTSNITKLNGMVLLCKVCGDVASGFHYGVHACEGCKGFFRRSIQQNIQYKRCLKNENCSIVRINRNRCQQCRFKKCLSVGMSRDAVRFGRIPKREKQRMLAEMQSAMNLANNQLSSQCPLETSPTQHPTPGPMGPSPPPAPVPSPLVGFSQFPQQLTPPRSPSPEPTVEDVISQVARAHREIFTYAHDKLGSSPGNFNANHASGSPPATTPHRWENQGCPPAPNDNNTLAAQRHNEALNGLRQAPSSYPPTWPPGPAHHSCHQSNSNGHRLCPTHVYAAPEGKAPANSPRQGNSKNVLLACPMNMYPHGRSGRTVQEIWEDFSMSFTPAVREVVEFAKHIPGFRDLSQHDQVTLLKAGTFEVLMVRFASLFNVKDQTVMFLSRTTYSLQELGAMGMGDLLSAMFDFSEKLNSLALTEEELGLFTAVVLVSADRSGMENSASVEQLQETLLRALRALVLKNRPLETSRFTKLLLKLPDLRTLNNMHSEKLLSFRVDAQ
hcDAF-12 act: activates DAF-12 receptor from parasite H. contortus; HEK293 hcDAF-12 lit1-tk-luc reporter, luminescence; 0% DMSO, 100% Δ7-dafachronic acid; activation, % at 6.8 µM; 1.4% of 370,000 active; AID 652067;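 active = activation above the mean of all tested compounds plus 3 SD, cut at about 5.5% in these data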;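 also: 100% = response to 3 µM Δ7-dafachronic acid high control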
ssDAF12 agonist: S. stercoralis DAF-12 activation, primary screen; HEK293 ssDAF-12/GRIP1 lit1-tk-luc reporter, luminescence; % of 3 µM dafachronic acid response; activation, % at 6.8 µM; 1% of 370,000 active; AID 652126;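 active = activation above the mean over all tested compounds plus 3 SD, cut at about 0.9% in these data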;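 also: 0% = DMSO-only wells and 100% = 3 µM delta7-dafachronic acid wells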
* = called active by the depositor; x = not tested or not shown; ! = not active in a repeat.

SMILES	hgDAF12 agonist	DAX1 inh-1	DAX1 inh-2	NR1D1 modulator	hcDAF-12 act	ssDAF12 agonist
Cc1ccc2ncccc2c1	0	0	0	-5	-2	0
O=C(CC1C=CCC1)OCCN1CCN(C2CN(Cc3cn(Cc4ccccc4Cl)nn3)S(=O)(=O)C2)CC1 (stereo not given)	-4	0	x	-1	0	-2
O=C(O)/C=C\C(=O)Nc1ccccc1C#Cc1ccccc1	10*	1	2	5	1	-1
O=C(NCCCNC1CCCCC1)c1ccc(/C=N/O)nc1	0	1	-1	-2	5	1.5*
Cc1cccc(C(=O)N2CCN(c3ccc(N4CCOCC4)nn3)CC2)c1	-2	-1	4.4*	-3	0	2.2*
Fc1ccc2nc(N3CCOCC3)sc2c1	12*	1	0	-3	1	-1
O=c1c2c(nc3cc(-c4ccc(Cl)cc4)[nH]n13)CCS2	11*	3	3	2	4	0
CO/N=C(\CCC(=O)O)c1cccs1	11*	1	1	1	-1	-2
CCNC(=S)N/N=C/c1cc(C)n(-c2ccc(Cl)cc2)c1C	11*	1	0	3	2	-1
Cc1cccc(-n2c(Cc3cc(=O)[nH]c(=O)[nH]3)nnc2SCC(=O)N2CCc3ccccc32)c1	3	0	1	-6	6.2*	-1
CC(C)(C)OC(=O)NCc1cc(F)ccc1/C=C/S(=O)(=O)NCc1ccccc1	-3	0	x	9	-4	-1
CC(C)c1cc(C(N)=O)c(NC(=O)c2cccc(COc3ccc(Cl)cc3)c2)s1	13*	1	-5	1	4	0
CN(Cc1ccccc1)C(=O)c1cccc(NC(=O)Cc2ccc(NC(=O)C3CCCN(S(=O)(=O)c4cccc([N+](=O)[O-])c4)C3)cc2)c1 (stereo not given)	-2	-1	x	0	0	-1
O=C(CC(c1ccc(F)cc1)c1ccco1)Nc1nccs1 (stereo not given)	-1	-1	-1	-5	-1	2.1*
Cc1c(Cl)cccc1N1C(=O)CC(NNC(=O)c2cccs2)C1=O (stereo not given)	10*	1	0	5	4	0
COc1ccc([C@H]2OC(=O)C[C@H]2C(=O)N2CCCCC2)cc1OC	2	0	x	5	-4	-1
Cn1cccc1C(=O)N1CCN(S(=O)(=O)c2ccc(Cl)s2)CC1	-5	-1	x	-3	-1	-1
O=C1CNCc2[nH]c3ccccc3c2N1c1ccccc1	6	0	-1	4	2	0
FC(F)(F)c1ccccc1NC(=S)OC1CCC12CCC(c1ccccc1)CC2 (stereo not given)	3	-1	x	-7	0	-1
Oc1ccc(N=Nc2ccccc2)cc1	10	1	2	6	4	0
CC1(c2nnnn2Cc2ccccc2)CSCC(=O)N1Cc1cccs1 (stereo not given)	-1	-1	x	-5	-1	-1
Cc1ccccc1C(=O)Nc1ccc2c(c1)OCCO2	11*	3	-3	3	5	1.8*
O=C(COc1ccccc1C(=O)c1cnn(-c2ccccc2)c1)Nc1ccc2ccccc2c1	11*	2	1	-7	3	1.3*
C/C(=N\NC(=O)c1c(Br)c(C)nn1C)c1ccc(NC(=O)c2ccoc2C)cc1	12*	1	2	1	-1	-1
CCOC(=O)c1cn2nc(Oc3ccc(NC(C)=O)cc3)ccc2n1	1	0	4.9*	-1	-1	1
SMILES	hgDAF12 agonist	DAX1 inh-1	DAX1 inh-2	NR1D1 modulator	hcDAF-12 act	ssDAF12 agonist
CCC(=O)Nc1ccccc1C(=O)OCC(=O)c1ccc2ccccc2c1	-4	-1	-1	-1	-2	-2
N[C@@H](CC(=O)N1CCn2c(nnc2C(F)(F)F)C1)Cc1cc(F)c(F)cc1F	x	x	x	-3	x	x
O=C(CSc1nnnn1C1CCCC1)NCCc1ccccc1	5	1	5.3*	-3	0	-1
O=C(O)c1ccc(NC(=O)c2ccccc2NC(=O)c2cccc(F)c2)cc1	0	0	0	-2	0	0
COc1cccc(N=Nc2ccc3ccccc3c2O)c1	10	2	4	1	4	1.6*
C=CCN1C(=O)c2cccc3c(Br)ccc(c23)C1=O	2	0	0	1	-2	-1
O=C(N/N=C/c1cc([N+](=O)[O-])ccc1Cl)c1cnccn1	1	0	5.1*	3	0	-1
N#Cc1cccc(NC(=O)OCCN2C(=O)CCC23CCC(c2ccc(Cl)cc2)CC3)c1 (stereo not given)	0	0	x	6	-1	-1
c1ccc2c(c1)oc1c(Nc3ccc4c(c3)OCO4)ncnc12	12*	2	2	-13	2	0
O=C(NCc1ccc(F)cc1)c1c2c(nc3ccccc13)CCN(Cc1ccccc1)C2	-2	0	4.8*	5	4	-1
Cc1cc(Br)cn2c(Cc3ccsc3)c(-c3cccc(Br)c3)nc12	0	0	x	8	1	0
Nc1[nH]c(C(=O)c2ccccc2)c(-c2ccccn2)c1C(=O)c1c[nH]c2ccccc12	2	0	x	-3	0	1.3*
COc1ccccc1OCC(=O)Nc1ccc(S(=O)(=O)Nc2cc(C)on2)cc1	-1	0	1	3	5	1.2*
CCOC(=O)N1CCN(C(=O)C[C@H]2C(=O)N(CCCOC)C3=CCCC[C@@]32C(=O)OCC)CC1	-3	-1	x	0	0	0
Cc1cc(=O)[nH]c(SCC(=O)Nc2cccc(Cl)c2F)n1	-1	-1	x	-1	-2	-2
CCCC(=O)Nc1nnc(SCC(=O)Nc2ccc3c(c2)OCO3)s1	2	-1	-1	-1	0	-1
C=CCN1C(=O)[C@@H](CC(=O)NCc2cccc3ccccc23)[C@]2(C(=O)OCC)CCCCC/C=C/12	-2	-1	x	7	1	-1
CCN(CC)Cc1c(NC(=O)c2ccccc2)sc(C)c1C	11*	1	4	-1	5	0
CCOc1ccc2cc(C#N)c(SCC(=O)N3CCOCC3)nc2c1	11*	3	3	3	3	0
CC1=NN(C(=O)c2ccncc2)C(=O)C1N=Nc1ccc2ccccc2c1 (stereo not given)	8	1	3	-15	4	0
Cc1ccc(SCc2cn3cc(Cl)ccc3n2)cc1	4	0	-2	4	1	0

Assay outcomes (PubChem BioAssay)
